Most compounds without a hit are left out; they make up all but 9.4% or so of the library.
IMPase Li cell: cell-permeable IMPase inhibitors with lithium potentiation. CHO-M1 cells, IP1 TR-FRET (IP-One), carbachol + lithium. 0.35% of 210,000 active. Potency, µM (series often up to 59.4 µM), without a hit: top-dose activity, negative = IMPase inhibition, usual class: inhibitors;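 note: IP1 builds up when IMPase is blocked and the TR-FRET signal falls; potency is the fitted concentration of half-maximal effect; plate controls were basal vehicle for no effect and high inhibitor control for full effect; nearly all actives have a fitted effect of over 50% in size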
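Concentration–response in CHO-M1 cells, lithium-potentiated; 30 min at 37C. IP1 detected by competitive TR-FRET after 10 min lysis at RT. Hill-fitted AC50.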
IMPase inh: membrane-permeable compound that blocks inositol monophosphatase; 120,000 tested, under 10 active; CHO-M1 cells, IP1 accumulation, HTRF TR-FRET ratio; inhibition (IP1 accumulation), % at 46.1 µM; P97697; active = well fitted curve in the direction sought with a large enough effect in the signal ratio, not every such curve was filed as active; inconclusive = small, poorly fitted or top-dose-only effect, or a change in a side signal; inactive = no such curve, though single readings can be large or run the other way; the % refers to the signal ratio;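 note: cells stimulated with carbachol in lithium chloride buffer; plate controls were DMSO basal wells for no effect and reference inhibitor wells for full effect; higher means more IMPase inhibition seen as more IP1 and lower FRET ratio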
Target sequence (P97697 whole entry, looked up): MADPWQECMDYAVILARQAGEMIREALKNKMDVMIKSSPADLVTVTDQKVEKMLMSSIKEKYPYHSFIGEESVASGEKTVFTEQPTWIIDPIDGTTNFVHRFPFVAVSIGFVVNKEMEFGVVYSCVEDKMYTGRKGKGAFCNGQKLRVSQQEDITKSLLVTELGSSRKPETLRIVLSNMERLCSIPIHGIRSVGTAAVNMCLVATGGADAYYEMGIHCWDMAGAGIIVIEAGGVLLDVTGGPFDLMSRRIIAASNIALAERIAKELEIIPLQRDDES
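Cellular IMPase inhibition is scored as a rise in cytosolic IP1, detected by competitive TR-FRET between d2-labelled IP1 and a europium anti-IP1 antibody. M1-expressing CHO cells were stimulated with carbachol for 30 min at 37C, with lithium (50 mM LiCl) present in the buffer.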
HPGD inh: blocks human HPGD enzyme activity; P15428; purified HPGD, NADH fluorescence kinetic, PGE2 substrate; Potency, µM, for the others: at the highest dose activity change, negative = inhibition, most hits filed as inhibitors; 4.3% of 150,000 active; AID 894; active = well fitted inhibition curve with a large enough effect, not every such curve was filed as active; inconclusive = small, poorly fitted or top-dose-only effect, or another doubt; inactive = no such curve, though single readings can be large or run the other way; note: potency is the fitted concentration of half-maximal effect; % is set by controls: 0 for no effect and ±100 for the full control effect
Target sequence (P15428 whole entry, looked up): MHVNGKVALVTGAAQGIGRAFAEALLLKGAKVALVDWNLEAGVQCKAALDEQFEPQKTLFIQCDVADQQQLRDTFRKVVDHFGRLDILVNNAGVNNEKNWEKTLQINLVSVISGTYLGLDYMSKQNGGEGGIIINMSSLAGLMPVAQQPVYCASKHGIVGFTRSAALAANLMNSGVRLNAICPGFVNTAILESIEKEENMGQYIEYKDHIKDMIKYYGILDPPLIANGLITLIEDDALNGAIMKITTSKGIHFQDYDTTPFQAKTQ
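NADH formation kinetics: reaction with 30 uM PGE2 and 1 mM NAD+ (final), 20 nM enzyme, Tris-HCl pH 8 with Tween 20, after 15 min compound preincubation at room temperature. Fluorescence change, last versus first of five reads.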
HttQ103 aggreg: mutant huntingtin aggregation inhibition | PC12 HttQ103-GFP aggregates, Acumen cytometry, 40 h | AID 1688 | Potency, µM (doses to about 46.1 µM), without a hit: at the top dose activity change, negative = inhibition, usual class: inhibitors | 1.1% of 220,000 active; note: potency is the fitted concentration of half-maximal effect; % is set by controls: 0 for no effect and ±100 for the full control effect; nearly all actives have a fitted effect of over 60% in size
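PC12 cells stably carrying ecdysone-inducible HTT exon 1 Q103–GFP were induced with tebufenozide (100 nM final) and treated with library compounds in titration. GFP aggregates in lysates were counted by laser scanning cytometry.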
HTT ATP protect: protects HTT-Q103 PC12 cells, measured by ATP. PC12 HTT-Q103 induced, cytoprotection, ATP luminescence, 40 h. Potency, µM (highest dose often 56.4 µM), for inactives: cytoprotection (ATP increase), hits mostly activators. 0.14% of 230,000 active. AID 1471; note: potency is the fitted concentration of half-maximal effect; % of control where 0% means no effect; nearly all actives have a fitted effect of over 45% in size
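PC12 cells stably carrying ecdysone-inducible Htt exon 1 (Q103)–GFP were induced with 100 nM tebufenozide (final) alongside library compounds in a dose series. Cytoprotection was scored as retained ATP by ATPlite luminescence.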
ALDH1A1 inh: ALDH1A1 (human) enzyme inhibition | P00352 | AID 1030 | 7.3% of 220,000 active | Purified ALDH1A1, NADH fluorescence, propionaldehyde substrate | Potency, µM (series often up to 75.3 µM), for inactives: at the top dose activity, negative = inhibition, actives largely listed as inhibitors; active = well fitted inhibition curve with a large enough effect, not every such curve was filed as active; inconclusive = small, poorly fitted or top-dose-only effect, or another doubt; inactive = no such curve, though single readings can be large or run the other way;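 note: potency is the fitted concentration of half-maximal effect; plate controls were no enzyme wells and a reference inhibitor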
* marks the source's active call; other numbers are inactive results; ? = inconclusive; / = not tested or not shown; [ ] = dose if it differs, or a comment. Unless noted, calls come from the whole dose curve; as a rule, active = well fitted curve in the direction sought with a large enough effect; inconclusive = small, poorly fitted or top-dose-only effect, or another doubt; inactive = no such curve, though single readings can be large; an effect the other way counts as inactive or inconclusive.

SMILES	IMPase Li cell	IMPase inh	HPGD inh	HttQ103 aggreg	HTT ATP protect	ALDH1A1 inh
CC(=O)c1cccc(NC(=S)NC(=O)c2ccc(Br)cc2)c1	4%	/	-11%	-11%	26%[0.074 µM]	-7%
CCOC(=O)c1cnc(SC)nc1Sc1ccccc1Cl	35%[38.3 µM]	11	16µM*	-10%	-2%	6%
O=C(NCCN1CCOCC1)c1ccc(CS(=O)(=O)c2ccc(Cl)cc2)o1	-26%[38.3 µM]	-1	-4%	2%	9%	3%
C[C@@H]1CC2[C@@H]3C[C@H](F)C4=CC(=O)C(Cl)=C[C@]4(C)[C@@]3(F)[C@H](O)C[C@]2(C)[C@@]1(O)C(=O)CO (some centres undefined)	/	/	/	10%	-72%	/
CCCCCCCCCCOCCC(=O)O	-6%	/	-3%	/	-23%	11%
CC/C=C\C[C@H]1C(=O)CC[C@@H]1CC(=O)O	13%	-1	2%	/	-19%[1.9 µM]	-4%
CCc1cc2ccc(C)cc2nc1SCC(=O)N1CCN(C(=O)c2ccco2)CC1	28%[38.3 µM]	11	?	-12%	13%	10µM*
CCC(=O)N1CCc2cc(S(=O)(=O)CCC(=O)N3CCc4ccccc4C3)ccc21	?	-1	-3%	7%	3%[10 µM]	13µM*
CC1=N/C(=C\c2ccc([N+](=O)[O-])cc2)C(=O)N1c1cc(Cl)ccc1C	-8%[38.3 µM]	3	-21%	-16%	12%	11µM*
CCc1cc2cc3c(cc2nc1SCC(=O)Nc1nnc(C)s1)OCCO3	13µM*	19[1.84 µM]	-17%	2%	-3%[10 µM]	7%
COc1ccc(Br)cc1/C=C/C(=O)NC(=S)Nc1ccc(Cl)c(C(=O)O)c1	-2%	/	/	-16%	?	-16%
COc1cc(CNn2c(C)n[nH]c2=S)cc(Br)c1OCc1ccc(F)cc1	21%	/	16µM*	-11%	/	28µM*
CC1CCN(C(=O)N[C@@H](Cc2ccccc2)C(=O)O)CC1	-7%[38.3 µM]	-5	-1%	6%	-7%[0.074 µM]	8%
COCCn1c(=O)c(-c2ccc(OC)cc2)nc2cnc(Oc3ccccc3)nc21	1%	/	?	/	8%	?
CC(=O)c1cccc(NC(=O)N2CCCC2C(=O)Nc2c(C)cccc2C)c1 (centres undefined)	0%[38.3 µM]	4	-8%	2%	5%	25µM*
Cc1cc(=O)[nH]c(N/N=C/c2c(C)nn(-c3ccc(F)cc3)c2Cl)n1	14%	/	/	-18%	0%[10 µM]	6.3µM*
Cc1sc(NC(=S)NC(=O)c2ccco2)c(C(N)=O)c1C	-17%	/	/	3%	-86%	3.2µM*
COC(=O)c1ccc(C(NC(=O)OCc2ccccc2)/C(C)=C/[C@@H](C)C(=O)NC2CCCCC2)cc1 (some centres undefined)	6%	/	-19%	/	-17%	?
CCOC(=O)C1CCN(CC(=O)Nc2cc(C)c3c(=O)oc4ccccc4c3n2)CC1	/	7	/	/	/	/
[O-][N+](=Nc1ccccc1)c1ccccc1	3%	/	1%	1%	-7%	-6%
O=C(OCn1ncc(Br)c(Br)c1=O)c1c(F)cccc1F	8.9µM*	-25	28µM*	?	-126%	0.5µM*
COc1ccc(-c2nc3ccccc3n2Cc2ccc(C)cc2)cc1	0%[38.3 µM]	3	-18%	?	-74%	0%
CCOC(=O)CSc1nnc2n(-c3ccccc3)c(=O)c3c4c(sc3n12)COC(C(C)C)C4 (centres undefined)	/	2	/	/	/	/
CC(=O)N[C@H]1C(O[C@@H]2O[C@H](C[C@@H](O)[C@H]3O[C@@H](N4CCC(=O)NC4=O)[C@H](O)[C@@H]3O)[C@H](O)[C@H](O)[C@H]2NC(=O)/C=C/CCCCCCCCCCC(C)C)OC(CO)[C@@H](O)[C@@H]1O (some centres undefined)	8%	/	-3%	/	-322%	-4%
CC(=O)OC[C@H]1O[C@@H](CCO/N=C2/[C@H]3O[C@@H]3[C@@H](O)[C@H]3[C@H]2CCn2c(=O)n(-c4ccccc4)c(=O)n23)C=C[C@@H]1OC(C)=O	/	/	/	/	0%[10 µM]	-1%[13.5 µM]
CN1CCN(c2ncc3nc(-c4cccc(C#N)c4)c(=O)n(C[C@H]4CCCO4)c3n2)CC1	0%	/	/	/	-42%	?

Assay outcomes deposited in PubChem BioAssay by National Center for Advancing Translational Sciences (NCATS).
